Entries with a potency or affinity are not part of this list. Inconclusive results are not listed. The source made the active and inactive calls. Unless noted, no rule for the calls is given here.
Assays:
[1] = RMG-1 ovarian cancer cell viability loss – cherry-pick, dose response (AID 687029;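 active = signal drop whose fitted half-maximal concentration is at most twice the top valid dose, in every test run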;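 also: cells exposed to compound for 96 hours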); conditions: RMG-1 viability, CellTiterGlo ATP luminescence, 96 h; series mostly up to 35 µM
[2] = IOSE-T80 viability loss, PAX8-independent line – cell-based, cherry-pick, selectivity assay for PAX8 inhibitor project, dose response (AID 687032;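 active = fitted half-maximal concentration for viability loss no higher than twice the top valid dose, in every repeat run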;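 also: cells exposed to compound for 96 h before reading; 0% = neutral control wells and -100% = 2 µM mitoxantrone kill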); conditions: CellTiterGlo ATP luminescence, 96 h; series mostly up to 35 µM
[3] = CMV-driven luciferase expression suppression in HEK293 – cell-based, luminescence, dry powder, counter-screen for Pax8 inhibitor project, dose response (AID 743020;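 active = signal-lowering compounds whose fitted half-maximal concentration is at or below twice the top tested dose in every run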;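 also: HEK293 cells stably expressing the CMV luciferase reporter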); conditions: HEK293 CMV-luciferase reporter, SteadyGlo luminescence, 24 h; series mostly up to 35 µM
[4] = general cell-killing toxicity readout – plate reader, dry powder samples, cytotoxicity control for PAX8 inhibitor project, dose response (AID 743021); conditions: cell line, non-specific cytotoxicity counter-screen; series mostly up to 35 µM
[5] = IGROV1 cell killing – plate reader, dry powder samples, PAX8 inhibitor project, dose response (AID 743043); conditions: IGROV1 ovarian cancer cell cytotoxicity; series mostly up to 35 µM;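 also: more negative means fewer viable cells or more cytotoxicity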
[6] = OVCAR-3 cell viability loss – plate reader, dry powder samples, PAX8 inhibitor project, dose response (AID 743044); conditions: NIH:OVCAR-3 ovarian cancer cell viability
[7] = toxicity toward immortalized ovarian surface epithelium – cell-based, plate reader, dry powder samples, cytotoxicity control for PAX8 inhibitor project, dose response (AID 743045); conditions: IOSE-T80 ovarian epithelial cells; series mostly up to 35 µM;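 also: 0% = neutral control median and -100% = positive control median; more negative values mean more cell killing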
[8] = A2780 cell killing – plate reader, dry powder samples, cytotoxicity control, dose response (AID 743046); conditions: A2780 ovarian cancer cytotoxicity; series mostly up to 35 µM;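 also: 0% = neutral control wells and -100% = cytotoxic reference compound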
[9] = OVCAR8 cell viability loss – plate reader, dry powder samples, PAX8 project, dose response (AID 743197); conditions: series mostly up to 35 µM
[10] = max activity: at 35 µM, stronger effect = lower value unless noted, series mostly up to 50 µM

Measured: max activity

C[C@@H]1CCCCO[C@@H](CN(C)Cc2ccccc2)[C@@H](C)CN([C@@H](C)CO)C(=O)c2cc(NS(=O)(=O)c3ccc(Cl)cc3)ccc2O1
inactive: [1] | [2] | [3] | [4] | [5] | [6]; [10] 29.1% [at 0.26 µM, stronger effect = lower value] | [7]

O=C(C[C@H]1C[C@@H]2c3cc(NS(=O)(=O)c4ccc(F)cc4)ccc3O[C@@H]2[C@@H](CO)O1)NCc1ccc(-c2ccccc2)cc1
inactive: [1] | [2] | [3] | [4] | [5] | [6]; [10] -28.3% | [7] | [8]

COc1ccc(S(=O)(=O)Nc2ccc3c(c2)C(=O)N([C@H](C)CO)C[C@@H](C)[C@H](CN(C)S(=O)(=O)c2ccc(F)cc2)OCCCC[C@H](C)O3)cc1
inactive: [1] | [2] | [3] | [4] | [5] | [6]; [10] -24.5% | [7] | [8]

O=C(O)c1cccc(N/N=C/c2cccs2)c1
inactive: [1] | [2] | [3] | [4]

C[C@@H]1CCCCO[C@H](CN(C)Cc2ccc(C(F)(F)F)cc2)[C@@H](C)CN([C@@H](C)CO)C(=O)c2cc(NS(=O)(=O)c3ccc(Cl)cc3)ccc2O1
inactive: [1] | [2] | [3] | [4] | [5] | [6]; [10] -151% | [7]

C[C@H](CO)N1C[C@H](C)[C@@H](CN(C)Cc2ccc(Cl)c(Cl)c2)OCCCC[C@H](C)Oc2ccc(NS(=O)(=O)c3ccc(F)cc3)cc2C1=O
inactive: [1] | [2] | [3] | [4] | [5] | [6]; [10] -28.3% | [7]

O=C(C[C@@H]1CC[C@H]2[C@@H](COC[C@H](O)CN2C(=O)Nc2ccc(Cl)c(Cl)c2)O1)NCc1ccc(Cl)cc1
inactive: [1] | [2] | [3] | [4] | [5] | [6]; [10] -36.1% | [7]

COc1ccc(NC(=O)Nc2ccc3c(c2)C(=O)N([C@H](C)CO)C[C@@H](C)[C@@H](CN(C)C(=O)Cc2ccccc2)OCCCC[C@H](C)O3)cc1
inactive: [1] | [2] | [3] | [4] | [5] | [6]; [10] -34.5% | [7]

COc1ccc2c(c1)C(C)=CC(C)(C)N2S(=O)(=O)c1ccc(Br)cc1
inactive: [1] | [2] | [3] | [4] | [5]

C[C@@H]1CCCCO[C@@H](CN(C)Cc2ccc(Cl)c(Cl)c2)[C@H](C)CN([C@@H](C)CO)C(=O)c2cc(NS(=O)(=O)c3ccc(Cl)cc3)ccc2O1
inactive: [1] | [2] | [3] | [4] | [5] | [6]; [10] 10.4% [at 0.5 µM, stronger effect = lower value] | [7] | [8]

C[C@@H]1CN([C@H](C)CO)C(=O)c2cc(NS(=O)(=O)c3ccccc3)ccc2O[C@@H](C)CCCCO[C@H]1CN(C)Cc1ccc(Cl)c(Cl)c1
inactive: [1] | [2] | [3] | [4] | [5] | [6]; [10] 22% [at 0.5 µM, stronger effect = lower value] | [7] | [8]

C[C@H](CO)N1C[C@H](C)[C@H](CN(C)S(=O)(=O)c2ccccc2)OCCCC[C@H](C)Oc2ccc(NS(=O)(=O)c3ccc(Cl)cc3)cc2C1=O
inactive: [1] | [2] | [3] | [4] | [5] | [6]; [10] -18.9% | [7]

C[C@@H]1CN([C@H](C)CO)C(=O)c2cc(NC(=O)CCCCCC(=O)Nc3ccccc3N)ccc2O[C@@H](C)CCCCO[C@H]1CN(C)Cc1ccc(Cl)c(Cl)c1
inactive: [1] | [2] | [3] | [4] | [5] | [6]; [10] -28.2% | [7] | [8]

FC(F)(F)c1nnc2c(Sc3ccc(Cl)cc3)nc3ccccc3n12
inactive: [1] | [2] | [3] | [4]

CCO[C@H]1OC(C(=O)N2CCN(Cc3ccccc3)CC2)=C[C@@H](c2ccc(C(F)(F)F)cc2)[C@@H]1CCCO
inactive: [1] | [2] | [3] | [4]

C[C@@H]1CN([C@@H](C)CO)C(=O)c2cc(NC(=O)Nc3ccc(C(F)(F)F)cc3)ccc2O[C@@H](C)CCCCO[C@H]1CN(C)C(=O)c1ccccc1
inactive: [1] | [2] | [3] | [4] | [5] | [6]; [10] 12.6% [at 0.26 µM, stronger effect = lower value] | [7]

COc1ccccc1C#Cc1ccc([C@@H]2[C@@H](C#N)N(C(=O)C3CCCCC3)[C@H]2CO)cc1
inactive: [1] | [2] | [3] | [4] | [5] | [6]; [10] 26.7% [at 30 µM, stronger effect = lower value] | [6]; [10] | [7] | [8] | [9]

Cc1cccc(-c2ccc([C@H]3[C@@H](CO)N4CCCCN(S(=O)(=O)c5cccc(C)c5)C[C@@H]34)cc2)c1
inactive: [1] | [2] | [3] | [4] | [5] | [6]; [10] -13.6% | [7] | [8]

Cc1ccc(S(=O)(=O)Nc2ccc3c(c2)C(=O)N([C@H](C)CO)C[C@@H](C)[C@H](CN(C)S(=O)(=O)c2ccccc2)OCCCC[C@H](C)O3)cc1
inactive: [1] | [2] | [3] | [4] | [5] | [6]; [10] -31.1% | [7]

COc1ccc(-c2ccc3c(c2)[C@@H]2[C@@H](CCN2C(=O)NC2CCCCC2)[C@@H](CO)N3C)cc1
inactive: [1] | [2] | [3] | [4] | [5] | [6]; [10] -44.1% [at 9 µM, stronger effect = lower value] | [7]

COc1ccc(S(=O)(=O)N(C)C[C@H]2OCCCC[C@@H](C)Oc3ccc(NS(=O)(=O)c4c(C)noc4C)cc3C(=O)N([C@H](C)CO)C[C@H]2C)cc1
inactive: [1] | [2] | [3] | [4] | [5] | [6]; [10] -13.5% | [7] | [8]

O=C(Nc1ccc(C(F)(F)F)cc1)N1C[C@@H]2N[C@H](C1)C2c1ccc(-c2cccc(F)c2)cc1 (some centres undefined)
inactive: [1] | [2] | [3] | [4] | [5] | [6]; at 8 µM, stronger effect = lower value -9.78% | [6]; at 35 µM, stronger effect = lower value -0.968% | [7] | [8] | [9]

C[C@@H]1CCCCO[C@@H](CN(C)Cc2ccc(Cl)c(Cl)c2)[C@H](C)CN([C@@H](C)CO)C(=O)c2cc(NS(=O)(=O)c3ccccc3)ccc2O1
inactive: [1] | [2] | [3] | [4] | [5] | [6]; [10] -34.1% [at 0.26 µM, stronger effect = lower value] | [7] | [8]

C[C@@H]1CCCCO[C@@H](CN(C)Cc2ccncc2)[C@H](C)CN([C@H](C)CO)C(=O)c2cc(NC(=O)Nc3ccc(C(F)(F)F)cc3)ccc2O1
inactive: [1] | [2] | [3] | [4] | [5] | [6]; [10] 17.2% [at 4.2 µM, stronger effect = lower value] | [7] | [8]

N#Cc1cccc(-c2ccc3c(c2)[C@@H]2[C@@H](CCN2C(=O)C2CCCCC2)[C@@H](CO)N3)c1
inactive: [1] | [2] | [3] | [4] | [5] | [6]; [10] 11.5% [at 16 µM, stronger effect = lower value] | [7] | [8]

C[C@@H]1CCCCO[C@@H](CN(C)C(=O)Nc2ccc(C(F)(F)F)cc2)[C@H](C)CN([C@H](C)CO)C(=O)c2cc(NS(=O)(=O)c3ccccc3)ccc2O1
inactive: [1] | [2] | [3] | [4] | [5] | [6]; [10] 50.6% [at 8 µM, stronger effect = lower value] | [7] | [8]

C[C@@H]1CCCCO[C@H](CN(C)Cc2ccc3c(c2)OCO3)[C@@H](C)CN([C@@H](C)CO)C(=O)c2cc(NS(=O)(=O)c3ccc(Cl)cc3)ccc2O1
inactive: [1] | [2] | [3] | [4] | [5] | [6]; [10] -40.7% [at 16 µM, stronger effect = lower value] | [7] | [8]

CC(C)CC#Cc1ccc2c(c1)O[C@@H](CN(C)S(=O)(=O)c1ccc(F)cc1)[C@H](C)CN([C@@H](C)CO)S2(=O)=O
inactive: [1] | [2] | [3] | [4] | [5] | [6]; [10] 21.6% [at 4.2 µM, stronger effect = lower value] | [7] | [8]

C[C@H](O)C#Cc1ccc2c(c1)O[C@H](CN(C)Cc1ccc(-c3ccccc3)cc1)[C@H](C)CN([C@@H](C)CO)S2(=O)=O
inactive: [1] | [2] | [3] | [4] | [5] | [6]; [10] 54.2% [at 0.5 µM, stronger effect = lower value] | [7] | [8]

CCCC#Cc1ccc([C@H]2[C@H]3CN(S(=O)(=O)Cc4ccccc4)CCCCN3[C@H]2CO)cc1
inactive: [1] | [2] | [3] | [4] | [5] | [6]; [10] -34.3% | [7] | [8]

CS(=O)(=O)N1C[C@@H]2N[C@H](C1)[C@@H]2c1ccc(-c2ccccc2)cc1
inactive: [1] | [2] | [3] | [4] | [5] | [6]; [10] 15.8% [at 1 µM, stronger effect = lower value] | [7] | [8]

CCCC#Cc1ccc2c(c1)O[C@H](CN(C)Cc1ccccc1)[C@@H](C)CN([C@H](C)CO)S2(=O)=O
inactive: [1] | [2] | [3] | [4] | [5] | [6]; [10] 7.94% [at 1 µM, stronger effect = lower value] | [7] | [8]

C[C@H](CO)N1C[C@H](C)[C@H](CN(C)C(=O)c2ccccc2)OCCCC[C@H](C)Oc2ccc(NC(=O)Nc3ccc(C(F)(F)F)cc3)cc2C1=O
inactive: [1] | [2] | [3] | [4] | [5] | [6]; [10] 16.6% [at 0.5 µM, stronger effect = lower value] | [7] | [8]

From PubChem BioAssay
